In PubChem BioAssay:
Active and inactive are the calls of the source. Unless noted, how the calls were made is not given here.

What was measured:
[1] = compound effects on lung adenocarcinoma cell viability – A549, calcein-AM fluorescence, 48 h, basal, profiling panel (AID 1162); conditions: higher = more signal; further: test concentration not given here
[2] = compound effects on differentiated 3T3-L1 adipocyte viability – cell-based, 3T3-L1 adipocytes, calcein-AM fluorescence, 48 h, basal, profiling panel (AID 1163); conditions: 3T3-L1 adipocytes viability, higher = more signal; further: test concentration not given here
[3] = compound effects on hepatocellular carcinoma cell viability – HepG2, calcein-AM fluorescence, 48 h, basal, profiling panel (AID 1164); conditions: higher = more signal; further: test concentration not given here
[4] = compound effects on multiple myeloma cell viability – MM1S, calcein-AM fluorescence, 48 h, basal, profiling panel (AID 1165); conditions: higher = more signal; further: test concentration not given here
[5] = calcein-AM signal in unstimulated myeloma cells – cell-based, calcein-AM fluorescence, 48 h, PK04 Diversity Set, profiling panel (AID 1166); conditions: RPMI8226 myeloma viability, higher = more signal;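 further: cells grown under basal conditions without added stimulus; test concentration not given here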
[6] = JC-1 mitochondrial signal, unstimulated HepG2 cells – cell-based, JC-1 fluorescence, 24 h, 100 nL compound, profiling panel (AID 1167); conditions: HepG2 mitochondrial potential, higher = more signal; further: test concentration not given here
[7] = JC-1 mitochondrial signal, unstimulated adipocytes – cell-based, JC-1 fluorescence, 3T3-L1 adipocytes, 24 h, 100 nL compound, profiling panel (AID 1168); conditions: JC-1 mitochondrial fluorescence, higher = more signal, called active from +8 up or from −8 down; further: test concentration not given here
[8] = JC-1 mitochondrial signal, unstimulated myeloma cells – cell-based, JC-1 fluorescence, RPMI8226, 24 h, 100 nL compound, profiling panel (AID 1169); conditions: JC-1 mitochondrial potential fluorescence, higher = more signal; further: test concentration not given here
[9] = JC-1 mitochondrial signal, unstimulated MM1S myeloma – cell-based, JC-1 fluorescence, 24 h, 100 nL compound, profiling panel (AID 1170); conditions: MM1S mitochondrial potential, higher = more signal; further: test concentration not given here
[10] = resazurin metabolic signal in A549 cells – cell-based, resazurin fluorescence, 24 h, PK04 Diversity Set, profiling panel (AID 1171); conditions: A549 viability, higher = more signal, called active from +8 up or from −8 down; further: test concentration not given here
[11] = resazurin metabolic signal in HepG2 cells – cell-based, resazurin fluorescence, 24 h, PK04 Diversity Set, profiling panel (AID 1172); conditions: HepG2 viability, higher = more signal; further: test concentration not given here
[12] = budding yeast growth changes without added modifier – OD600, strain BY4716, 24 h, basal condition, primary screen (AID 1173); conditions: S. cerevisiae BY4716 growth, OD600, 24 h; higher = more signal, called active from +8 up or from −8 down
[13] = viability profiling in MM1S myeloma cells – cell-based, resazurin fluorescence, basal, 24 h, PK04 Diversity Set, profiling panel (AID 1174); conditions: higher = more signal, called active from +8 up or from −8 down; further: test concentration not given here
[14] = target: Dihydroorotate dehydrogenase (quinone), mitochondrial (Plasmodium falciparum (isolate 3D7)) (UniProt Q08210); test: inhibition of P. falciparum DHODH – biochemical, C-terminal His tag, absorbance 600 nm, primary screen (AID 1175); conditions: PfDHODH enzyme, DCIP absorbance 600 nm; higher = more signal, called active from +8 up or from −8 down;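 further: recombinant parasite enzyme with a five histidine tag at its C terminus; test concentration not given here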
[15] = inhibition of PAO1 biofilm formation – strain PAO1, LB-PBS medium, absorbance 600 nm, primary screen (AID 1176); further: test concentration not given here; conditions: P. aeruginosa PAO1 growth/biofilm, A600, 12 h; higher = more signal
[16] = growth modulation of vineyard yeast isolate – strain RM11-1a, OD600, basal, 24 h, primary screen (AID 1177);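 further: cultures grown under basal conditions with no added stressor; test concentration not given here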; conditions: S. cerevisiae RM11-1a growth, OD600, 24 h; higher = more signal, called active from +8 up or from −8 down
[17] = growth of efflux-deficient E. coli DRC39 – strain DRC39, OD650, 24 h, E. coli filamentation inducers, primary screen (AID 1178);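 further: growth measured as culture turbidity by optical density at 650 nm; test concentration not given here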; conditions: E. coli DRC39 acrAB, higher = more signal, called active from +8 up or from −8 down
[18] = growth of efflux-deficient E. coli DRC39 – strain DRC39, OD650, 48 h, E. coli filamentation inducers, primary screen (AID 1179);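 further: screen aims at cell division blockers that make cells filament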; conditions: E. coli DRC39 delta-acrAB growth, higher = more signal, called active from +8 up or from −8 down
[19] = viability profiling in RPMI8226 myeloma cells – cell-based, resazurin fluorescence, basal, 24 h, PK04 Diversity Set, profiling panel (AID 1180); conditions: higher = more signal;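 further: RPMI8826 multiple myeloma cell line at 5000 cells per well; test concentration not given here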
[20] = target: E3 ubiquitin-protein ligase XIAP (Homo sapiens) (UniProt P98170); test: small molecules binding XIAP protein – biophysical, small-molecule microarray, fluorescence 635 nm, primary screen (AID 1181); conditions: higher = more signal;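 further: score merges 667 nm emission and signal to noise over triplicate slides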
Chain of E3 ubiquitin-protein ligase XIAP (Homo sapiens) (P98170 whole entry, looked up): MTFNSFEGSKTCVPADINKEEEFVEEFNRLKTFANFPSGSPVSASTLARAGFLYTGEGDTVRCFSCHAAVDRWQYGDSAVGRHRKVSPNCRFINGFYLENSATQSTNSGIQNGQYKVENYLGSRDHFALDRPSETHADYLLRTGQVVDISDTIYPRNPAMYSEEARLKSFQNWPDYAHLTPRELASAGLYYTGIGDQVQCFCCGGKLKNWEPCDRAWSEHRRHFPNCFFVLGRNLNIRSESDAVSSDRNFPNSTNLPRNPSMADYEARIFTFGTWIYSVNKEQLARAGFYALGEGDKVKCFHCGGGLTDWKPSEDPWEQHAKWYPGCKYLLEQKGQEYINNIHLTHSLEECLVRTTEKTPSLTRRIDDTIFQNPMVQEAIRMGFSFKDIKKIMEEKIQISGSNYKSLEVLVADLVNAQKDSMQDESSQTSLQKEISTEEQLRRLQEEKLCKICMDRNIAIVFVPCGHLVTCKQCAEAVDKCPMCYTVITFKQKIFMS

Chain of Dihydroorotate dehydrogenase (quinone), mitochondrial (Plasmodium falciparum (isolate 3D7)) (Q08210 whole entry, looked up): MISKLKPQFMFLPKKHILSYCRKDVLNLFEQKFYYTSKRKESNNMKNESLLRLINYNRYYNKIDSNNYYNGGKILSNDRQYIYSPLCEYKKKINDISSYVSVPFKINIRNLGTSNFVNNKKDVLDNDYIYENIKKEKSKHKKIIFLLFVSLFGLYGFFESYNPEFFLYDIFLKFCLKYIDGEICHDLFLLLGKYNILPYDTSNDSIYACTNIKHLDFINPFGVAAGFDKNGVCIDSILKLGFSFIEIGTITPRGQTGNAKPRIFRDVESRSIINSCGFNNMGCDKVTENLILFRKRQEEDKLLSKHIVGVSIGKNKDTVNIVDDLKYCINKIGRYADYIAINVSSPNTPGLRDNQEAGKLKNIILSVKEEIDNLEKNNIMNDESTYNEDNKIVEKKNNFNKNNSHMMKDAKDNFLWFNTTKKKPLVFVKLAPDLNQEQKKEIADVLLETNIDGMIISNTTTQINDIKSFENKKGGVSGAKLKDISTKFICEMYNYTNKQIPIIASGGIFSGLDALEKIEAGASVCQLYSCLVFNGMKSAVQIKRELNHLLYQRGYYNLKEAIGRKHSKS

Structure (SMILES)	z-score [1]	z-score [2]	z-score [3]	z-score [4]	z-score [5]	z-score [6]	z-score [7]	z-score [8]	z-score [9]	z-score [10]	z-score [11]	z-score [12]	z-score [13]	composite z-score [14]	z-score [15]	z-score [16]	z-score [17]	z-score [18]	z-score [19]	composite z-score [20]
COCCOC(=O)N1C(=O)[C@@]2(c3ccccc31)[C@H](c1ccc(OCCO)cc1)N1[C@H](c3ccccc3)[C@H](c3ccccc3)OC(=O)[C@H]1[C@@H]2C(=O)Nc1nc2ccccc2s1	-1.38	0.73	-1.18	-1.15	-1.57	-3.4	0.576 (inactive)	-1.09	-1.36	0.294 (inactive)	0.269	1.29 (inactive)	-0.657 (inactive)	-0.383 (inactive)	2 (inactive)	1.11 (inactive)	-0.176 (inactive)	-0.524 (inactive)	0.0486	0.259
CCOC(=O)[C@H]1C/C=C/C[C@H](C(=O)OCC)C(=O)O[C@H]2[C@@H](OC)O[C@H](CO)[C@@H](OC(=O)Nc3ccc(OC)cc3)[C@@H]2OC1=O	2.98	0.202	1.12	-0.465	-0.274	1.89	1.84 (inactive)	-0.292	-0.998	-1.29 (inactive)	-1.45	-0.0211 (inactive)	-2.07 (inactive)	0.214 (inactive)	0.979 (inactive)	0.864 (inactive)	0.391 (inactive)	1.25 (inactive)	-1.08	0.191
CC(=O)n1cc(C(O)C2C=CC3C(=O)N(Cc4ccccc4)C(=O)C3N2n2cnnc2)c2ccccc21 (stereo not given)	-0.919	-0.0245	-0.392	-1.12	0.125	-1.07	-0.623 (inactive)	0.563	-0.321	-0.756 (inactive)	-0.227	0.319 (inactive)	-0.929 (inactive)	-0.351 (inactive)	-0.514 (inactive)	-0.371 (inactive)	-1.34 (inactive)	-1.4 (inactive)	-1.27	0.764
C=C(C(=O)CC[C@H](OC(C)=O)c1cccc(OCCO)c1)C(C)C	-0.271	0.8	-0.979	-0.624	-0.814	-1.1	0.113 (inactive)	-0.427	0.89	-0.62 (inactive)	-1.23	-0.105 (inactive)	-0.748 (inactive)	-0.781 (inactive)	-0.411 (inactive)	0.0297 (inactive)	-1.04 (inactive)	-0.86 (inactive)	-0.559	0.0454
C[C@]12C(=O)N(CCCCCCO)[C@@H]3C(=O)N(c4ccc(Cl)cc4)CC=CC31O[C@@H]1/C=C\CCCOC(=O)C12 (stereo not given in full)	0.41	1.23	2.06	1.61	0.0929	1.09	-0.317 (inactive)	0.655	0.411	-0.0459 (inactive)	-0.578	-1.3 (inactive)	0.423 (inactive)	-0.699 (inactive)	-0.0558 (inactive)	-1.29 (inactive)	-0.0299 (inactive)	0.692 (inactive)	1.05	-0.235
C=CC[C@]1(C(=O)N(C)C)N=C(c2ccc(OCCCO)cc2)O[C@H]1c1ccccc1N=[N+]=[N-]	-0.363	-0.768	-0.2	-0.995	-1.85	-0.358	0.0159 (inactive)	-0.886	-1.23	-0.302 (inactive)	0.146	0.136 (inactive)	-1.54 (inactive)	0.25 (inactive)	0.286 (inactive)	0.446 (inactive)	-0.0751 (inactive)	-0.179 (inactive)	-1.32	0.121
CN1C(=O)C2C=CC(C(O)C3CCCCC3)N(N3CCCCC3)C2C1=O (stereo not given)	-1.21	-0.52	-0.517	-0.163	0.084	-0.968	-0.347 (inactive)	-0.763	-0.228	-0.167 (inactive)	-0.435	0.369 (inactive)	-0.752 (inactive)	0.419 (inactive)	0.158 (inactive)	1.51 (inactive)	-0.501 (inactive)	-0.406 (inactive)	-0.487	-0.0548
C=CCN1Cc2ccccc2C[C@@]2(N=C(c3ccc(OCCCO)cc3)O[C@H]2c2ccccc2)C1=O	-1.46	0.906	-1.05	-3.52	-3.95	0.166	1.4 (inactive)	-1.03	-2.48	-3.12 (inactive)	0.211	-5.82 (inactive)	-3.09 (inactive)	-0.13 (inactive)	0.535 (inactive)	0.0893 (inactive)	-0.137 (inactive)	0.468 (inactive)	-4.81	-0.031
CN(C)CCCNC(=O)[C@@H]1c2ccccc2C(=O)N(CC23CC4CC(CC(C4)C2)C3)[C@H]1c1ccc(CO)cc1	-0.104	0.195	-0.99	-3.75	-1.91	1.44	-0.211 (inactive)	-0.296	-1.73	1.21 (inactive)	-0.701	-3.33 (inactive)	-0.809 (inactive)	-0.184 (inactive)	0.0435 (inactive)	0.28 (inactive)	0.309 (inactive)	0.401 (inactive)	-0.692	0.0973
